Screening results (PubChem)
hcDAF12 agonist: H. contortus DAF-12 nuclear receptor activators, primary screen, cell-based, luminescence, HEK293, lit1-tk-luc reporter | activation, % at 6.8 µM | 370,000 compounds, 1.4% hits | HEK293 hcDAF-12 lit1-tk-luc reporter; 0% DMSO, 100% Δ7-dafachronic acid;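 active means activation above the mean of all tested compounds plus 3 SD, cut at about 5.5% in these data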;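 further: 100% = response to 3 µM Δ7-dafachronic acid high control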
hgDAF-12 ag: H. glycines DAF-12 receptor agonists, primary screen, cell-based, luminescence, HEK293, GAL4 fusion, UAS-luciferase. AID 687014, 2013. HEK293 GAL4-hgDAF12 UAS-luciferase reporter, agonist luminescence; normalized to butyrate control. activation, % at 6.8 µM. 370,000 compounds, 1.8% hits. Nuclear hormone receptor DAF-12 (Heterodera glycines), GAL4 fusion;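 active means activation above a cutoff set at the mean of all screened compounds plus 3 SD, cut at about 10% in these data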;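 further: 0% = DMSO wells and 100% = sodium butyrate wells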
ssDAF12 agonist: S. stercoralis DAF-12 nuclear receptor activators, primary screen, cell-based, luminescence, HEK293, GRIP1 co-expression, lit1-tk-luc | AID 652126, 2013 | activation, % at 6.8 µM | Nuclear hormone receptor DAF-12 (Strongyloides stercoralis) | HEK293 ssDAF-12/GRIP1 lit1-tk-luc reporter; % of 3 µM dafachronic acid response | 370,000 compounds, 1% hits;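 active means activation above the mean over all tested compounds plus 3 SD, cut at about 0.9% in these data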;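 further: 0% = DMSO-only wells and 100% = 3 µM delta7-dafachronic acid wells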
esBAF inh: Bmi1 luciferase reporter increase in mESCs, primary screen, esBAF inhibitor project, mouse ES cells, Bmi1 luciferase knock-in, single point. 24 h; 100% = twice the neutral-well signal. reporter increase, % at 12.5 µM. 350,000 compounds, 2% hits. AID 602393, 2012; in the data active means activation above about 40%; inconclusive means no clear call, values can overlap the other calls;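 further: 0% = median of the plate's neutral control wells and 100% = double that signal; a rise in the Bmi1 reporter signal indicates esBAF inhibition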
DAX1 StAR inh: DAX1 (NR0B1) inhibitors on StAR promoter, primary screen, cell-based, luminescence, SF-1 (NR5A1), full-length DAX-1; HEK293T StAR-luciferase reporter, SF-1/DAX-1 repression relief; inhibition, % at 6.8 µM; 370,000 compounds, 1.1% hits;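 active means inhibition above the mean over all tested compounds plus 3 SD, cut at about 3.6% in these data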;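 further: 0% = DAX-1 cells with DMSO and 100% = cells lacking DAX-1 with DMSO; higher inhibition means more luminescence from relief of DAX-1 repression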
Wnt bcat act: Wnt/beta-catenin pathway activators, primary screen, cell-based, plate reader, single point; Wnt/beta-catenin reporter cell assay, activator; activation, % at 9.35 µM; 300,000 compounds, 1.2% hits; in the data active means activation above about 30%, passing the limit was not always enough; inconclusive means no clear call, values can overlap the other calls;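 further: 0% = neutral control wells and 100% = positive control wells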
DAX1 inh confirm: DAX1 (NR0B1) inhibitors relieving SF-1 repression, confirmation, cell-based, luminescence, HEK293T, full-length DAX-1, SF-1 activated StAR promoter; shares compounds with DAX1 StAR inh; HEK293T StAR-promoter luciferase reporter, SF-1/DAX-1 repression; AID 652134, 2013; inhibition, % at 6.8 µM; 2,400 compounds, 87% hits;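 active means inhibition above the average of every tested compound plus 3 SD, cut at about 3.8% in these data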;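 further: 0% = DAX-1 cells with DMSO and 100% = no DAX-1 control cells with DMSO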
Target sequence (P51843 whole entry, looked up): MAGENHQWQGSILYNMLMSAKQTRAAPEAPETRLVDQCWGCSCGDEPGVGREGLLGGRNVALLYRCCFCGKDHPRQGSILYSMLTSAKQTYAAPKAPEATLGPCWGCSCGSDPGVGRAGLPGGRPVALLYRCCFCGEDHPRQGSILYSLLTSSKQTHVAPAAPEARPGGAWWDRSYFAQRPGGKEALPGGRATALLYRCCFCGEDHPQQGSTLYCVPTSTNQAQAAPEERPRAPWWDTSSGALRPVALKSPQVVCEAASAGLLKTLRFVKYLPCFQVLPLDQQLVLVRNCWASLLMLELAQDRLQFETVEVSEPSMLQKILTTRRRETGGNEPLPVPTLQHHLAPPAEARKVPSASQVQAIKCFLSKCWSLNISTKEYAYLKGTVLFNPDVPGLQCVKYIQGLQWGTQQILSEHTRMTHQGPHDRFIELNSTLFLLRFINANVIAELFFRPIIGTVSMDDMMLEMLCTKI
SF1 mutant ctr: StAR reporter signal changes without DAX1, counter-screen for DAX1 inhibitor project, cell-based, luminescence, AF-2 mutant SF-1, transactivation | shares compounds with DAX1 StAR inh | HEK293 StAR-luciferase, SF-1 AF2 mutant | inhibition, % at 6.8 µM | 2,400 compounds, 78% hits;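 active means inhibition above the mean of all tested compounds plus 3 SD, cut at about 3% in these data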;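 further: 0% = DAX-1 transfected cells with DMSO and 100% = cells without DAX-1 with DMSO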
LXR ag: LXR agonists, Gal4 luciferase reporter, confirmation, counter-screen for hcDAF-12 agonist project, cell-based, luminescence, HEK293, H. contortus campaign | shares compounds with hcDAF12 agonist | HEK293 Gal4-LXR tk-luc reporter, 24 h; normalized: DMSO 0%, positive control 100% | activation, % at 6.8 µM | 3,400 tested, under 10 active | AID 743027, 2013;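 active means mean percent activation of the reporter above a cutoff set as the average over tested compounds plus their standard deviation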
hcDAF12 ag: H. contortus DAF-12 receptor agonists, confirmation, cell-based, luminescence, HEK293, lit1-tk-luc, triplicate | shares compounds with hcDAF12 agonist | HEK293 hcDAF-12 lit1-tk-luc reporter; % of Δ7-dafachronic acid response | activation, % at 6.8 µM | 3,400 compounds, 61% hits | AID 743032, 2013;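 active means mean activation across triplicate tests above the threshold derived from the earlier primary screen, cut at about 5.5% in these data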;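 further: 0% = DMSO only wells and 100% = 3 µM Δ7-dafachronic acid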
hgDAF12 conf: H. glycines DAF-12 receptor agonists, confirmation, cell-based, luminescence, HEK293, GAL4-LBD fusion; 3,300 compounds, 80% hits; HEK293 GAL4-hgDAF12 luciferase reporter, agonist mode; percent of butyrate response; shares compounds with hgDAF-12 ag; AID 743050, 2013; activation, % at 6.8 µM;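 active means mean activation over triplicate wells above the hit cutoff derived from the earlier primary screen, cut at about 11% in these data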;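 further: 0% = DMSO low control and 100% = 2 mM sodium butyrate high control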
LXRb DAF12 ctr: LXR agonists, Gal4 luciferase reporter, confirmation, counter-screen for hgDAF-12 agonist project, cell-based, luminescence, HEK293, H. glycines campaign | activation, % at 6.8 µM | 24 h | shares compounds with hgDAF-12 ag | 3,300 tested, under 10 active;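 active means mean activation of the triplicate above a set limit carried over from the primary screen, none filed active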
* = called active by the depositor; ? = inconclusive; nt = not tested or not shown. This is a sample that favours compounds with a hit; in the whole collection about 4.2% have one here.

SMILES	hcDAF12 agonist	hgDAF-12 ag	ssDAF12 agonist	esBAF inh	DAX1 StAR inh	Wnt bcat act	DAX1 inh confirm	SF1 mutant ctr	LXR ag	hcDAF12 ag	hgDAF12 conf	LXRb DAF12 ctr
CCOC(=O)COn1c(=O)c(-c2ccc(F)cc2)[n+]([O-])c2ccccc21	-1	0	-1	-4	0	-2	nt	nt	nt	nt	nt	nt
COc1cc2ccccc2cc1C(=O)NCC(c1cccs1)N(C)C (stereo unspecified)	6.4*	15*	0	nt	10*	28	12*	7.1*	nt	nt	16*	1
N/C(=N\OC(=O)c1ccc2ccccc2c1)c1ccncc1	7.1*	17*	1.1*	nt	5.2*	34*	10*	6.2*	1	4	14*	1
CO[C@@H]1CN(C)C(=O)c2cc(NC(=O)c3cc(C)on3)ccc2OC[C@@H](C)N(CC2CC2)C[C@H]1C	nt	nt	nt	3	nt	nt	nt	nt	nt	nt	nt	nt
CC1CCN(S(=O)(=O)c2ccc(C(=O)Nc3ncccc3O)cc2)CC1	0	16*	0	-2	6.3*	5	8.4*	4.3*	nt	nt	15*	0
CO[C@H]1CN(C)C(=O)c2ccc(NS(=O)(=O)c3ccccc3)cc2OC[C@@H](C)N(C(=O)NC(C)C)C[C@H]1C	nt	nt	nt	-4	nt	nt	nt	nt	nt	nt	nt	nt
COc1ccccc1CNCc1ccc2c(c1)OCO2	-1	0	-1	-17	0	-3	nt	nt	nt	nt	nt	nt
O=c1c2ccccc2nc(N/N=C/c2c(O)ccc3ccccc23)n1O	0	-4	-1	-3	-2	nt	nt	nt	nt	nt	nt	nt
COc1ccc(NC(=O)N2CCc3ccccc32)cc1	9.1*	16*	1.0*	-25	5.1*	nt	15*	5.8*	1	7.4*	18*	1
COc1ccc(-c2ccc([C@@H]3[C@@H](CO)N4CCCCN(C(=O)c5ccc6c(c5)OCO6)C[C@@H]34)cc2)cc1	nt	nt	nt	3	nt	nt	nt	nt	nt	nt	nt	nt
